Source: PubChem BioAssay (several laboratories)
This is a sample that favours compounds with a hit; in the whole collection about 4% have one here.
Gli-Sufu block = antagonists of Gli-Sufu signaling; Sufu-KO-LIGHT fibroblasts, Gli luciferase reporter luminescence; inhibition, % at 5 µM; hit rate 0.74% among 340,000;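 active = inhibition above about 55%, limit read from the data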;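 also: 0% = DMSO-treated cells and 100% = wells with medium but no cells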
Jurkat NFkB inh = lowers PMA/ionomycin-induced NF-kB signal in Jurkat cells; PMA/ionomycin-induced NF-kB luciferase reporter, luminescence; inhibition, % at 4 µM; hit rate 0.53% among 330,000; AID 435003; in the data active = inhibition above about 50%
697 NFkB inh = lowers PMA/ionomycin-induced NF-kB signal in 697 B cells; 697 B-cell NF-kB luciferase reporter, 16 h; hit rate 0.33% among 330,000; inhibition, % at 4 µM; in the data active = inhibition above about 35%
Mdm2-MdmX inh = disrupts the human Mdm2-MdmX interaction. O15151+Q00987. SaOS-2 split-luciferase Mdm2/MdmX complementation, luminescence. inhibition, % at 8 µM. hit rate 3% among 330,000;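 active = inhibition of at least 50% at 8 µM in the primary screen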
Target sequence (O15151 whole entry, looked up): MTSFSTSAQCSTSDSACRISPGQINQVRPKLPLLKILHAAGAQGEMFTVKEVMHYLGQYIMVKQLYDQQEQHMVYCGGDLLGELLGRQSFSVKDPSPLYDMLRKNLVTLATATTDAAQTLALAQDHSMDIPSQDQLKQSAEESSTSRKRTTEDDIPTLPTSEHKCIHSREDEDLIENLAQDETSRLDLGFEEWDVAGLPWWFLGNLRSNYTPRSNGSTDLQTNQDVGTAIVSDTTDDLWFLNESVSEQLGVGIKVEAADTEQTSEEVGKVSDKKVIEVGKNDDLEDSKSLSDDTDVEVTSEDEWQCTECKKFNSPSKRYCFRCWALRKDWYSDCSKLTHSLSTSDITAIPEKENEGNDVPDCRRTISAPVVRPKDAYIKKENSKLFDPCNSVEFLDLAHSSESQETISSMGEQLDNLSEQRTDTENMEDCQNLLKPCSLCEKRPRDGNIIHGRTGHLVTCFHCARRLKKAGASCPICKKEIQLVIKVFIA
Target sequence (Q00987 whole entry, looked up): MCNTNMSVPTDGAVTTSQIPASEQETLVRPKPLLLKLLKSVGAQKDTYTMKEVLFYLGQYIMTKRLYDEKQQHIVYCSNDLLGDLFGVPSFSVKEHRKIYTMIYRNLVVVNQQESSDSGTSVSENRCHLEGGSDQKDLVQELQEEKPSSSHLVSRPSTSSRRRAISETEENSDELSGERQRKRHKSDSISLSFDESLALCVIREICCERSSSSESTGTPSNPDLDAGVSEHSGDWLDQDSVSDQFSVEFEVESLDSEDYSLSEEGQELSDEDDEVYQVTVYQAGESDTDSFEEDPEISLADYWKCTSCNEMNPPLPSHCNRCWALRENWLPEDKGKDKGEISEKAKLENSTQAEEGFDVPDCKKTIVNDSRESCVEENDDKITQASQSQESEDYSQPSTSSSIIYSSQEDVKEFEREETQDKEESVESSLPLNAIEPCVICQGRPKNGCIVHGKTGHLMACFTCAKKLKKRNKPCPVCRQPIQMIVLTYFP
Beta apoptosis = beta cell apoptosis inhibition; INS-1E cytokine-induced death, ATP luminescence, 48 h; percent of positive-control rescue, neutral wells zero; protection from apoptosis, % (concentration not given with the values); hit rate 0.8% among 300,000;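 active = Every replicate reaches about 75%, or at least half do and their mean reaches it too, limit read from the data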;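 also: 0% = cytokine-treated negative control wells and 100% = positive control rescue; higher means more ATP so stronger rescue from cytokine killing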
Jurkat NFkB conf = lowers PMA/ionomycin-induced NF-kB signal in Jurkat cells. AID 435020. inhibition, % at 4 µM. shares compounds with Jurkat NFkB inh. Jurkat NF-kB luciferase, 16 h. hit rate 27% among 2,700;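 active = inhibition reaching about 45% at 4 µM in either replicate, limit read from the data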;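 also: plate controls were PMA/ionomycin stimulated DMSO wells for no effect and unstimulated DMSO wells for full effect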
697 NFkB conf = inhibitors of the PMA/ionomycin-induced NF-kB reporter in 697 B cells, retest | hit rate 35% among 2,000 | shares compounds with 697 NFkB inh | 697 B-cell NF-kB luciferase, 16 h | inhibition, % at 4 µM; in the data active = inhibition mostly above about 28%, no sharp cut-off; inactive = mostly below about 22%
Mdm2 MdmX conf = human Mdm2/MdmX binding inhibition, confirmed; luminescent assay; AID 489028; inhibition, % at 8 µM; hit rate 55% among 10,000; shares compounds with Mdm2-MdmX inh; in the data active = inhibition above about 40%
FLuc counter = full-length luciferase inhibition in Mdm2/MdmX counter-screen. shares compounds with Mdm2-MdmX inh. SaOS-2 full-length luciferase counterscreen, luminescence. inhibition, % at 8 µM. hit rate 77% among 6,200;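 active = mean inhibition at 8 µM reaching about 37%, which flags the compound as non-specific, limit read from the data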;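 also: p53-null SaOS-2 cells with luciferase driven by a doxycycline-inducible promoter; compound on cells about two nights before reading with doxycycline added after day one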
Starred values were filed as active, the others as inactive; . = no result given.

SMILES | Gli-Sufu block | Jurkat NFkB inh | 697 NFkB inh | Mdm2-MdmX inh | Beta apoptosis | Jurkat NFkB conf | Mdm2 MdmX conf | FLuc counter | others
COc1ccc(Cn2c(SCc3ccc(C)cc3)nc3cc(OC)c(OC)cc3c2=N)cc1Cl | 29.7 | 64.1* | 14.7 | 94.1* | 110.0* | 62.6* | 100.2* | 51.1*
CN(C)CCN1C(=O)C2C(C(=O)Nc3cc(Cl)cc(Cl)c3)C3C=CC2(O3)C1C(=O)NC1CCCCC1 (configuration not stated) | -17.2 | -13.3 | 8.3 | -16.5 | -4.7 | . | . | .
Cc1oc2c(c1C(=O)NCc1cccnc1)C(=O)c1ccccc1C2=O | 79.8* | 88.2* | 28.9 | 99.4* | . | 84.5* | 97.8* | 4.0
CCOc1ccc2oc(C(=O)Nc3cc(C)ccn3)c(C)c2c1 | -107.0 | -164.2 | -183.6 | -275.1 | 18.5 | -71.7 | . | .
COc1cccc2sc3ccc(C#CC4(O)CCCCC4)cc3c(=O)c12 | -100.0 | -193.7 | -117.4 | -107.3 | -2.1 | -47.4 | . | .
CCOc1ccc(S(=O)(=O)NCc2ccccn2)cc1NC(=O)c1ccccc1 | 8.7 | 53.4* | -26.0 | 57.7* | . | 46.4* | 74.7* | 56.7*
COc1ccc2nc(-c3ccc(F)cc3)sc2c1 | -160.4 | -127.0 | -311.1 | -137.8 | 1.9 | . | . | . | 697 NFkB conf=-403.9
COc1ccc([C@H]2CC(=O)C=C(c3ccc(OC)cc3OC)C2)cc1 | 6.9 | 57.8* | -48.8 | 51.1* | 6.6 | 48.1* | 33.6 | 98.3*
O=C(c1ccc(F)cc1)C(CN1CCOCC1)c1ccccc1 (configuration not stated) | 11.0 | 52.5* | -136.5 | 63.9* | . | 12.2 | 42.6* | 38.2*
CCC1CCCCN1S(=O)(=O)c1ccc(C(=O)Nc2nnc(C3CC3)o2)cc1 (configuration not stated) | -3.9 | -2.1 | -27.2 | 43.2 | 4.3 | . | . | .
COc1cc(C#Cc2c(-c3cncn3C)n(C)c3ccc(-c4ccc5cc[nH]c5c4)cc23)cc(OC)c1 | -15.3 | 0.9 | 8.6 | 46.0 | 8.1 | . | . | .
CC[n+]1c(/C=C/c2ccc(OC)c(OC)c2)ccc2ccccc21 | -51.4 | -152.5 | -150.5 | -52.6 | -5.4 | -87.8 | . | .
COc1ccc(CNC(=O)c2c(C)oc3c2C(=O)c2ccccc2C3=O)cc1 | 63.8* | 59.8* | -15.6 | 81.1* | 109.3* | 58.6* | 84.0* | 54.4*
Cc1c(NS(=O)(=O)c2cccc(C(=O)NCc3ccco3)c2)c(=O)n(-c2ccccc2)n1C | -0.9 | . | . | . | . | . | . | .
O=Cc1ccc(Sc2nnc(-c3ccccc3)o2)c([N+](=O)[O-])c1 | -2.5 | -0.1 | 4.8 | 22.7 | -7.5 | . | . | .
CCCCCCCCCn1c2c(c(=N)c3c1CCC3)CCC2 | 93.9* | 90.9* | 93.5* | 95.2* | 108.9* | 73.5* | 92.8* | 54.8* | 697 NFkB conf=-22.3
Oc1ccc(Nc2nc3ccccc3nc2Nc2ccc(O)cc2)cc1 | -13.5 | 84.1* | -127.4 | 100.4* | . | 54.4* | -2.4 | .
Cc1cc(/C=N/n2cnnc2)c(C)n1-c1ccc(OCc2ccc(Cl)cc2)cc1 | 63.4* | 52.0* | 4.4 | 61.4* | 121.9* | 22.7 | 61.7* | 91.7*
O=C(CCN1C(=O)C2CCCCC2C1=O)Nc1nc2ccc(F)cc2s1 (configuration not stated) | -47.7 | -168.1 | -243.1 | 4.2 | 0.9 | -47.7 | . | .
CCOC(=O)c1c(C)[nH]c(C)c1C(=O)COC(=O)c1ccc(Cl)c(S(N)(=O)=O)c1 | -6.0 | 2.6 | -14.3 | 25.7 | -4.4 | . | . | .
COc1ccc2[nH]c(=O)c(CN(Cc3cccs3)S(=O)(=O)c3c(C)ccc4nsnc34)cc2c1 | 6.5 | 56.7* | -51.1 | 63.6* | . | 27.0 | 67.5* | 73.2*
Cn1nc([N+](=O)[O-])nc1Sc1nnc(-c2ccccc2)o1 | 45.6 | 73.6* | -164.8 | 100.4* | -15.4 | 69.7* | 76.2* | 51.5*
CN(Cc1ccccc1)S(=O)(=O)c1ccc(NC(=S)NC(=O)C2CCCC2)cc1 | -5.1 | 62.5* | -47.7 | 55.7* | 7.4 | 15.7 | 58.3* | 61.3*
CCCc1cc(CNC(=O)C2CCC(=O)N(Cc3ccccc3F)C2)on1 (configuration not stated) | -17.4 | -2.7 | 0.2 | 11.9 | -3.5 | . | . | .
CC(C)c1ccc(-n2cnn(-c3ncccc3[N+](=O)[O-])c2=O)cc1 | -118.9 | -204.0 | -155.1 | -159.1 | -5.2 | -126.0 | . | .
SMILES | Gli-Sufu block | Jurkat NFkB inh | 697 NFkB inh | Mdm2-MdmX inh | Beta apoptosis | Jurkat NFkB conf | Mdm2 MdmX conf | FLuc counter | others
CC1CC(C)CN(S(=O)(=O)c2ccc(NC(=O)c3ccc(=O)[nH]c3)cc2)C1 (configuration not stated) | -5.0 | 53.6* | -35.9 | 58.7* | 19.1 | 49.2* | 51.1* | 73.7*
COc1ccc(NC(=O)/C(Cl)=C(/Cl)S(=O)Cc2ccc(Cl)cc2)cn1 (configuration not stated) | 46.3 | 101.3* | -184.5 | 97.1* | . | 98.9* | 100.0* | 1.5
COCCN(Cc1nc(-c2ccc(-c3ccccc3)cc2)oc1C)C(C)C | -56.9 | -24.5 | -322.3 | -26.2 | . | . | . | . | 697 NFkB conf=-436.5
COc1cccc(Oc2nnnn2-c2ccccc2)c1 | -55.5 | -46.3 | -64.9 | -26.3 | -4.5 | . | . | .
Cc1c(C)c2ccc(OCC(=O)Nc3ccccn3)c(C)c2oc1=O | 51.1 | 91.0* | 8.9 | 88.0* | -6.3 | 93.6* | 90.5* | 52.1*
Cc1ccc(COn2c(-c3ccc(Cl)cc3)nc3ccc([N+](=O)[O-])cc32)cc1 | -105.1 | -148.1 | -168.4 | -75.9 | . | . | . | .
C=CCNC(=S)N/N=C(\C)c1ccccn1 | 83.7* | 78.3* | 24.3 | 91.4* | 93.4* | 51.2* | 63.8* | 31.6
CCCCCCn1c2c(c(=N)c3c1CCC3)CCC2 | 89.2* | 64.6* | 104.3* | 67.2* | 108.6* | 69.3* | 60.5* | 38.9* | 697 NFkB conf=33.9*
C/C(=N\NC(=O)c1ccc(F)cc1)c1ccccn1 | 12.1 | 100.2* | -370.8 | 97.3* | 110.9* | -20.9 | 60.0* | 58.2* | 697 NFkB conf=-0.4
COC(=O)c1c(NC(=O)c2ccc([N+](=O)[O-])o2)sc2c1CCN(C(C)C)C2 | 28.3 | 66.5* | -85.6 | 97.4* | 7.9 | 43.2 | 98.5* | 47.7*
Nc1c(Cl)ncnc1N/N=C/c1cccnc1 | 9.8 | -6.3 | 9.0 | -10.1 | . | . | . | .
O=[N+]([O-])c1ccc2nc(-c3ccc(Cl)cc3)n(OCc3ccccc3)c2c1 | -56.9 | -199.0 | -240.5 | -77.9 | 18.0 | -88.7 | . | .
CC(=O)NC12CC3CC(C1)CC(C(=O)OCC(=O)c1ccc4c(c1)OCCO4)(C3)C2 | -33.0 | -164.3 | -8.2 | 9.8 | -0.7 | -81.0 | . | .
CSc1sc(C(=O)NC(=O)NCc2ccncc2)c(C)c1-c1ccon1 | -1.4 | -7.4 | 0.9 | 34.7 | -9.1 | . | . | .
CC(OC(=O)c1ccc(NC(=O)CC#N)cc1)C(=O)Nc1ccc(Oc2ccccc2)cc1 (configuration not stated) | . | 0.6 | -26.9 | 18.0 | -1.4 | . | . | .
